Measured values taken from PubChem BioAssay (EPA / NIEHS).
Calls of active or inactive are those of the source. Rule for the calls: active = hit-call score of the fitted dose curve at least 0.9, where 1 is the maximum; inactive = score below 0.9.

What was measured:
[1] = ATG_AP_1_CIS: Attagene CIS-FACTORIAL HepG2 Assay for human Activator Protein 1 (AP-1) (AID 2282931); conditions: HepG2 Attagene cis-factorial AP-1 reporter mRNA; actives raise or lower the signal
In short: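 Readout is reporter transcript level from endogenous transcription factor activity, quantified by RT-PCR with fluorescent primer extension and capillary electrophoresis. Transiently transfected HepG2 cells, 24 h exposure. Curves fitted both directions versus DMSO.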

[2] = ATG_BRE_CIS: Attagene CIS-FACTORIAL HepG2 Assay for human Bone Morphogenetic Protein (BMP) Response Element (BRE) (AID 2282933); conditions: HepG2 BMP response element reporter, Attagene transcription factor profiling; actives raise or lower the signal
In short: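 A HepG2 multiplex reporter system measured inducible reporter mRNA 24 h post-dosing. Detection: RT-PCR, 6-FAM primer extension, HpaI digestion, capillary electrophoresis. Activity fitted bidirectionally relative to DMSO.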

[3] = target: Retinoic acid receptor alpha (Homo sapiens) (UniProt P10276); assay: ATG_DR5_RAR_CIS: Attagene CIS-FACTORIAL HepG2 Assay for human Retinoic Acid Receptor Alpha (RARE), DR5 submotif (AID 2282934); conditions: HepG2 Attagene cis-factorial RARE DR5 reporter, mRNA; actives raise or lower the signal;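 for AC50: reporter responds to endogenous RAR alpha beta and gamma in HepG2 not RARA alone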
In short: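 After 24 h of chemical exposure, transiently transfected HepG2 cells were lysed for total RNA; the DR5-regulated reporter transcript was quantified via RT-PCR and capillary electrophoresis, with activity fitted bidirectionally against DMSO.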

[4] = target: Transcription factor E2F1 (Homo sapiens) (UniProt Q01094); assay: ATG_E2F_CIS: Attagene CIS-FACTORIAL HepG2 Assay for human E2F Transcription Factor 1 (AID 2282935); conditions: HepG2 Attagene cis-reporter, E2F reporter RNA transcripts; actives raise or lower the signal
In short: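 Liver-derived HepG2 cells expressing transfected promoter-driven reporter units received test chemical for 24 hours. Signal gains or losses were fitted bidirectionally against DMSO.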

[5] = ATG_E_Box_CIS: Attagene CIS-FACTORIAL HepG2 Assay for human Enhancer Box (E-box) (AID 2282936); conditions: HepG2 E-box cis-reporter transcription, actives raise or lower the signal
In short: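 In this cell-based setup, HepG2 cells bearing transfected promoter-driven reporter units were exposed to chemicals for 24 h; reporter transcripts were amplified, 6-FAM-labelled, cut with HpaI and sized by capillary electrophoresis.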

[6] = ATG_M_61_CIS: Attagene CIS-FACTORIAL HepG2 Assay for M61 Transcription Factor (Internal Marker) (AID 2282937); conditions: HepG2 Attagene CIS-FACTORIAL M61 internal marker reporter; actives raise or lower the signal
In short: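 Readout is reporter mRNA by RT-PCR, fluorescent primer extension and capillary electrophoresis, with gain or loss fitted relative to DMSO. Transfected HepG2 cells carrying endogenous-TF-driven cis reporters were exposed to chemicals for 24 hours.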

[7] = ATG_EGR_CIS: Attagene CIS-FACTORIAL HepG2 Assay for human Early Growth Response 1 (EGR1) (AID 2282938); conditions: HepG2 Attagene CIS-FACTORIAL EGR reporter mRNA; actives raise or lower the signal
In short: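 After 24 h compound exposure, RNA from reporter-transfected HepG2 cells was reverse-transcribed, PCR-amplified, fluorescently labelled and resolved by capillary electrophoresis. EGR1 reporter transcript changes, up or down, were fitted against DMSO, reflecting endogenous transcription-factor activity.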

[8] = ATG_M_19_CIS: Attagene CIS-FACTORIAL HepG2 Assay for M19 Transcription Factor (Internal Marker) (AID 2282939); conditions: HepG2 Attagene CIS-FACTORIAL M19 internal marker reporter; actives raise or lower the signal
In short: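 Chemical-treated HepG2 (24 h) with MRTU constructs; reporter transcripts detected by fluorescent RT-PCR fragment analysis on capillary electrophoresis. Internal background marker, DMSO as baseline.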

[9] = ATG_ERE_CIS: Attagene CIS-FACTORIAL HepG2 Assay for Estrogen Response Element (ERE) (AID 2282940); conditions: HepG2 ERE cis-reporter, Attagene RNA transcript; actives raise or lower the signal
In short: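 Human liver cells (HepG2) bearing transiently transfected, promoter-regulated reporter units were exposed 24 h. Reporter mRNA induction was detected by capillary electrophoresis of labelled RT-PCR products and fitted bidirectionally to DMSO.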

[10] = ATG_Ets_CIS: Attagene CIS-FACTORIAL HepG2 Assay for human Erythroblast Transformation Specific (ETS) (AID 2282941); conditions: HepG2 ETS cis-reporter transcription, actives raise or lower the signal
In short: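 Multiplexed reporter transcript profiling: HepG2, 24 h treatment, total RNA to cDNA, PCR, 6-FAM labelling, HpaI cut, capillary electrophoresis. Gain- or loss-of-signal fitted against DMSO.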

[11] = target: Hepatocyte nuclear factor 3-beta (Homo sapiens) (UniProt Q9Y261); assay: ATG_FoxA2_CIS: Attagene CIS-FACTORIAL HepG2 Assay for human Forkhead box A2 (FOXA2) (AID 2282942); conditions: HepG2 cis-reporter transcription factor activity, 24 h; actives raise or lower the signal
In short: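 Endogenous transcription factor activity is captured via cis-element-driven reporter transcripts in transfected HepG2. Total RNA taken at 24 h post-dosing; labelled RT-PCR products resolved by capillary electrophoresis. Gain or loss fitted versus DMSO.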

[12] = ATG_FoxO_CIS: Attagene CIS-FACTORIAL HepG2 Assay for human Forkhead box O (FoxO) (AID 2282943); conditions: HepG2 Attagene cis-reporter, FoxO element, mRNA; actives raise or lower the signal
In short: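 Transfected HepG2 reporter cells exposed to test chemical for 24 h; reporter RNA measured by reverse transcription, PCR and fluorescent capillary electrophoresis; curves fitted for increases and decreases against DMSO.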

[13] = ATG_GATA_CIS: Attagene CIS-FACTORIAL HepG2 Assay for human GATA Binding Protein (AID 2282944); conditions: HepG2 GATA cis-element reporter, Attagene multiplex mRNA; actives raise or lower the signal
In short: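 Transfected cis-reporter HepG2 cells were treated with chemicals for 24 hours. Total RNA was then converted to cDNA, amplified with reporter-specific primers and analysed by fluorescent capillary electrophoresis, using DMSO-treated wells as baseline.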

[14] = ATG_GLI_CIS: Attagene CIS-FACTORIAL HepG2 Assay for human Zinc Finger Protein GLI1 (AID 2282945); conditions: HepG2, Attagene cis-factorial reporter mRNA, GLI element; actives raise or lower the signal
In short: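 Transiently transfected HepG2 cells report endogenous transcription factor activity via cis-element-driven reporter units. After 24 h compound exposure, reporter mRNA was measured by RT-PCR with capillary electrophoresis; bidirectional fitting against DMSO baseline.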

[15] = target: Bile acid receptor (Homo sapiens) (UniProt Q96RI1); assay: ATG_IR1_CIS: Attagene CIS-FACTORIAL HepG2 Assay for human Nuclear Receptor Subfamily 1 Group H Member 4 (NR1H4), IR1 submotif (AID 2282946); conditions: IR1 reporter transcription, actives raise or lower the signal
In short: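 Fluorescence of capillary-separated, HpaI-digested RT-PCR reporter products gave IR1-element mRNA induction in HepG2 cells 24 h after dosing. Endogenous transcription factors drove the cis-regulated reporters; activity was fitted bidirectionally against DMSO.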

[16] = ATG_GRE_CIS: Attagene CIS-FACTORIAL HepG2 Assay for human Glucocorticoid Response Elements (GRE) (AID 2282947); conditions: HepG2 GRE cis-reporter, Attagene multiplex mRNA; actives raise or lower the signal
In short: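 Fluorescence intensity of reporter-specific cDNA fragments, separated by capillary electrophoresis, provides the signal. Constructs carry cis-regulating promoters in transiently transfected HepG2 liver cells; 24 h incubation; fitting is bidirectional against DMSO.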

[17] = ATG_ISRE_CIS: Attagene CIS-FACTORIAL HepG2 Assay for human Interferon Regulatory Factor 1 (IRF1) binding to an Interferon-Stimulated Response Element (ISRE) (AID 2282948); conditions: HepG2 ISRE cis-reporter (Attagene), mRNA transcription readout; actives raise or lower the signal
In short: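 Signal reflects induction or loss of ISRE-linked reporter mRNA in transiently transfected HepG2 cells after a 24 h treatment, detected by fluorescent RT-PCR fragments on capillary electrophoresis and normalised to DMSO.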

[18] = ATG_M_32_CIS: Attagene CIS-FACTORIAL HepG2 Assay for M32 Transcription Factor (Internal Marker) (AID 2282949); conditions: HepG2 Attagene cis-factorial M32 reporter, mRNA; actives raise or lower the signal;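 note: background control marker of the multiplexed CIS panel rather than a real target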
In short: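 HepG2 transfectants (cis-regulated reporter transcription units) dosed 24 h. Reporter mRNA by RT-PCR plus CE, analysed as gain or loss relative to DMSO.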

[19] = ATG_M_06_CIS: Attagene CIS-FACTORIAL HepG2 Assay for M06 Transcription Factor (Internal Marker) (AID 2282950); conditions: HepG2 Attagene CIS-FACTORIAL M06 internal marker reporter; actives raise or lower the signal
In short: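 Cells (HepG2, transiently carrying cis-driven reporter units) receive chemical for 24 h before RNA isolation. Reporter cDNA is PCR-amplified, FAM-labelled by primer extension, HpaI-digested and sized on a capillary analyser.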

[20] = ATG_AP_2_CIS: Attagene CIS-FACTORIAL HepG2 Assay for human Activator Protein 2 (AP-2) (AID 2282932); conditions: HepG2 AP-2 cis-reporter, Attagene transcription factor profiling; actives raise or lower the signal
In short: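 Liver-derived HepG2 line, cis-reporter system measuring endogenous factors; 24 h dosing; reporter mRNA detected by fluorescent RT-PCR and capillary electrophoresis.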

Measured: AC50

Sequence of Bile acid receptor (Homo sapiens) (Q96RI1 whole entry, looked up): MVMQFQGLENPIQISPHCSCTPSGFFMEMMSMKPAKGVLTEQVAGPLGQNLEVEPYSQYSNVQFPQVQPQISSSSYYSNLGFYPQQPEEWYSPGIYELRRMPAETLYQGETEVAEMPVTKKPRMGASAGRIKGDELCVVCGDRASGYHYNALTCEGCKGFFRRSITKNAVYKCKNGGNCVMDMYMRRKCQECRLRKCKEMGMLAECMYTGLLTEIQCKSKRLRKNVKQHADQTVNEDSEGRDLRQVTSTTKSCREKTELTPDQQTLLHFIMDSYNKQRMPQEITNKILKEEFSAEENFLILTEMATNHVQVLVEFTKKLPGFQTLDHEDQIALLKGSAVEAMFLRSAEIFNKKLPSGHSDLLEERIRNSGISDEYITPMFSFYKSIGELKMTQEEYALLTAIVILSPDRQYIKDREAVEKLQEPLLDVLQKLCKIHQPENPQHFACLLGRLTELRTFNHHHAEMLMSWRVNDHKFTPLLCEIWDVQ
Sequence of Hepatocyte nuclear factor 3-beta (Homo sapiens) (Q9Y261 whole entry, looked up): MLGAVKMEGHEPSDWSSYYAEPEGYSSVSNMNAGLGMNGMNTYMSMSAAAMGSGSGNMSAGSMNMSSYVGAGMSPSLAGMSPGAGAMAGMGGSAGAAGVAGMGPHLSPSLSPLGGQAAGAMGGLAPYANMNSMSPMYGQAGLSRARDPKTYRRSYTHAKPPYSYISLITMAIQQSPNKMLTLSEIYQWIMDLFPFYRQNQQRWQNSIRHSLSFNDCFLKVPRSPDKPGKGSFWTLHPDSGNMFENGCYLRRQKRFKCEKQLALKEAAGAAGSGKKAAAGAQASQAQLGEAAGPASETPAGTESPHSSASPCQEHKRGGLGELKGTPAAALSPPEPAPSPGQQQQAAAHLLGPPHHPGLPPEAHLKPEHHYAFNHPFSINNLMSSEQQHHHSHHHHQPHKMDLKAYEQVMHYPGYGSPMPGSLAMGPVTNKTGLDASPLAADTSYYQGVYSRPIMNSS
Sequence of Retinoic acid receptor alpha (Homo sapiens) (P10276 whole entry, looked up): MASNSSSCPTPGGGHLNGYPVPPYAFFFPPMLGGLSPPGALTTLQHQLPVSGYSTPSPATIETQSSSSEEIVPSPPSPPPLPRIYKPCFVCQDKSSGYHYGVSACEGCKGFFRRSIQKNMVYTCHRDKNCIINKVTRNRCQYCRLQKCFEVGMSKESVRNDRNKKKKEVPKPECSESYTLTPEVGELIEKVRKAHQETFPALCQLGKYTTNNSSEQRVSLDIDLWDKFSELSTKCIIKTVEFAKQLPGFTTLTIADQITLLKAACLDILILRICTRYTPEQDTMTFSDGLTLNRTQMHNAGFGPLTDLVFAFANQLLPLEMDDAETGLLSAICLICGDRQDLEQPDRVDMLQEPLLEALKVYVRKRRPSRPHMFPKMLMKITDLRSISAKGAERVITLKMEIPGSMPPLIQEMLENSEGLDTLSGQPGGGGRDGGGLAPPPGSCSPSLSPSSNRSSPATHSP
Sequence of Transcription factor E2F1 (Homo sapiens) (Q01094 whole entry, looked up): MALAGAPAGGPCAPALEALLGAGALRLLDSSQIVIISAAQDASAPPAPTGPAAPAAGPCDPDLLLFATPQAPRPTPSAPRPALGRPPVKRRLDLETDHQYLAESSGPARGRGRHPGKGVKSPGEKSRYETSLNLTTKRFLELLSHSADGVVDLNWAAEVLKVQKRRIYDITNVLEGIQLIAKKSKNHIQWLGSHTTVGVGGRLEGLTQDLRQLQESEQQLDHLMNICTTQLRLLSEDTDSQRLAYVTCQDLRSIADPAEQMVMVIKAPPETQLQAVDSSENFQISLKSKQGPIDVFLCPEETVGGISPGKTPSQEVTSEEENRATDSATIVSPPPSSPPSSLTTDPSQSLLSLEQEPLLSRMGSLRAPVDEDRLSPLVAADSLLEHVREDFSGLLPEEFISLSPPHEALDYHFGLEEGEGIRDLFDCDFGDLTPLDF

Fc1ccc(C2(Cn3cncn3)OC2c2ccccc2Cl)cc1 (stereo not drawn)
active: [2] 69.9 µM
not listed: [20]
inactive: all other assays above

CCCCC(CC)CO[N+](=O)[O-] (stereo not drawn)
active: [3] 99.5 µM
not listed: [15] | [20]
inactive: all other assays above

CC(=O)c1cc(C(C)(C)C)cc2c1CCC2(C)C
active: [1] 70.4 µM | [4] 171 µM | [7] 37.9 µM | [11] 147 µM | [14] 143 µM | [16] 73.9 µM
not listed: [3] | [8] | [15] | [20]
inactive: all other assays above

O=C(CCl)CCl
active: [20] 33.4 µM | [5] 30.1 µM | [7] 48.8 µM | [10] 39.1 µM | [12] 46.3 µM | [16] 33.4 µM | [17] 33.4 µM | [18] 54.6 µM
not listed: [3] | [15]
inactive: all other assays above

Clc1nc(Cl)nc(Cl)n1
not listed: [3] | [15]
inactive: all other assays above

CCCCCCCCSC(=O)Oc1cc(Cl)nnc1-c1ccccc1
active: [1] 122 µM | [3] 100 µM | [10] 162 µM | [12] 141 µM | [13] 149 µM | [17] 164 µM
not listed: [15] | [16] | [20]
inactive: all other assays above

CC(C)C1CCC(Cc2ccc(Cl)cc2)C1(O)Cn1cncn1 (stereo not drawn)
active: [1] 17.5 µM | [2] 11 µM
not listed: [20]
inactive: all other assays above

CCOC(=O)CP(=O)(OCC)OCC
not listed: [3] | [8] | [16] | [20]
inactive: all other assays above

Nc1cccc(Cl)c1
not listed: [3] | [16] | [20]
inactive: all other assays above
